Some test systems named below: HCT-15 colon; HT29 colon; SNB-75 CNS; SNB-19 CNS; U251 CNS; PC-3 prostate; SK-MEL-5 melanoma; UACC-62 melanoma; LOX IMVI melanoma; SK-MEL-28 melanoma; EKVX NSCLC; UO-31 renal; TK-10 renal; ACHN renal; CAKI-1 renal; CCRF-CEM leukemia; MOLT-4 leukemia; SN12C renal; A498 renal.
Holding throughout (assay): NCI-60 one-dose screen, 48 h (100 = growth as untreated, 0 = no growth, -100 = all killed)
What all share (details): 10 µM unless noted

About 83,000 compounds went through this panel and 20% of them were active in at least one assay; those are over-represented in the sample as a whole.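 A percent growth of 40 corresponds to 60% growth inhibition; 0 means no net growth; -100 means all cells died. Active threshold: below 10.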 A number with no mark means an inactive call. Calls of active or inactive are those of the source.

Consider `CCOC(=O)c1c(Nc2ccccc2)nn2c(-c3ccc(Cl)cc3)ccnc12`, for which the growth with HCT-15 colon was 77.8%; with HT29 colon, 83.7%; in the experiment with SNB-75 CNS, 88%; in the experiment on SNB-19 CNS, 72.1%; in the experiment on U251 CNS, 81.5%; in the experiment with PC-3 prostate, 80.5%. Besides, the growth in the experiment with SK-MEL-5 melanoma was 80.2%; in the experiment on UACC-62 melanoma, 82.8%; in the experiment with LOX IMVI melanoma, 64.5%; in the experiment on SK-MEL-28 melanoma, 87.2%; in the experiment on EKVX NSCLC, 88.9%; with UO-31 renal it was 64.8%. Moreover, the growth in the experiment on TK-10 renal was 98.1%; in the experiment with ACHN renal it was 47.2%; in the experiment on CAKI-1 renal it was 56.1%; in the experiment on CCRF-CEM leukemia, 16.2%; with MOLT-4 leukemia, 86%.

With `O=C(CCn1c[n+](CC(=O)c2ccc(-c3ccccc3)cc2)c2ccccc21)Nc1cccc2cccnc12`, the growth with HCT-15 colon was 93.8%; in the experiment on HT29 colon it was 51.8%; in the experiment on SNB-75 CNS, 41%; in the experiment with SNB-19 CNS, 41.6%; with U251 CNS, 42.9%; in the experiment on PC-3 prostate, 30.9%. Further, the growth in the experiment with SK-MEL-5 melanoma is 20.8%; in the experiment with UACC-62 melanoma, 15.1%; in the experiment on LOX IMVI melanoma, 57.9%; in the experiment on SK-MEL-28 melanoma, 38.9%; with EKVX NSCLC, 61.9%; in the experiment on SN12C renal, 53.6%. Further, the growth was 82.6% in the experiment with UO-31 renal; 97.5% with TK-10 renal; 103% in the experiment on ACHN renal; 77.7% in the experiment with CAKI-1 renal; 88.7% with A498 renal; 36.1% with CCRF-CEM leukemia. Moreover, the growth in the experiment on MOLT-4 leukemia was 47.9%.

`C[C@@H]1C[C@H]2C(=O)O[C@@H](C)C(NC(=O)[C@H](Cc3cc(F)cc(F)c3)NC(=O)Nc3ccc(C4CC4)cc3F)C(=O)N3CCC[C@H]3C(=O)N3CCCC[C@H]3C(=O)N[C@@H](CO)C(=O)N2C1` (some centres not stated): the growth with HCT-15 colon is 14.1%; in the experiment with HT29 colon, 25.4%; in the experiment with SNB-75 CNS, 31.5%; in the experiment with SNB-19 CNS, 27.9%; in the experiment with U251 CNS, 29.8%; with PC-3 prostate it was 11.5%. For the same compound, the growth in the experiment with SK-MEL-5 melanoma was -15.9% (active); in the experiment on UACC-62 melanoma it was 21.3%; in the experiment with LOX IMVI melanoma, 30.4%; in the experiment with SK-MEL-28 melanoma, 41.1%; with EKVX NSCLC, 30.2%; with SN12C renal it was 18.7%. The growth was 25.8% in the experiment with UO-31 renal; 52.6% in the experiment on TK-10 renal; 28.6% with ACHN renal; 18.6% in the experiment with CAKI-1 renal; 31.2% in the experiment on CCRF-CEM leukemia; 39.7% in the experiment on MOLT-4 leukemia.

Consider `Cc1cc2nc(C(Cl)Cl)nc(-c3cccs3)n2n1`, for which the growth is 11.4% with HCT-15 colon; -12.9% (active) with HT29 colon; 75.3% in the experiment on SNB-75 CNS; 21% in the experiment on SNB-19 CNS; -11.1% (active) in the experiment with U251 CNS; 11.2% in the experiment on PC-3 prostate. Moreover, the growth was 83.9% in the experiment with SK-MEL-5 melanoma; 45.5% in the experiment on UACC-62 melanoma; 74.7% in the experiment on LOX IMVI melanoma; 14.6% in the experiment with SK-MEL-28 melanoma; -7.94% (active) with EKVX NSCLC; 62.3% with SN12C renal. The growth is 31% with UO-31 renal; 18.2% in the experiment with TK-10 renal; -36.4% (active) in the experiment with ACHN renal; -30.9% (active) in the experiment with CAKI-1 renal; -40.7% (active) with A498 renal; 59.8% in the experiment on CCRF-CEM leukemia. Further, the growth in the experiment on MOLT-4 leukemia is 21.3%.

Consider `CCNC(=O)N1CCc2cc(OC)c(OCCc3ccc(OC)cc3)cc2C1c1ccc(Cl)cc1C` (configuration not stated), for which the growth with HCT-15 colon was 9.66% (active); in the experiment with HT29 colon, 2.45% (active); with SNB-75 CNS it was 37.9%; in the experiment on SNB-19 CNS, 26%; in the experiment with U251 CNS, 13.1%; with PC-3 prostate, 26.1%. The growth in the experiment on SK-MEL-5 melanoma is -10.8% (active); with UACC-62 melanoma it was 22.8%; in the experiment on LOX IMVI melanoma it was 8.72% (active); in the experiment on SK-MEL-28 melanoma, 43.3%; with EKVX NSCLC, 37%; in the experiment on SN12C renal it was 18.6%. In addition, the growth in the experiment with UO-31 renal was 28.2%; in the experiment on TK-10 renal, 54.2%; in the experiment on ACHN renal, 23.1%; in the experiment with CAKI-1 renal it was 23.3%; with A498 renal, -12.8% (active); with CCRF-CEM leukemia, 38.2%. Further, in the experiment on MOLT-4 leukemia, the growth was 23.6%.

In the case of `Cc1cccc(/C=C/C(=O)Nc2ncc(Cc3cccc(C)c3)s2)c1`, the growth with HCT-15 colon is 17.5%; with HT29 colon, 2.82% (active); in the experiment with SNB-75 CNS, 8.11% (active); in the experiment on SNB-19 CNS, 47.2%; in the experiment on U251 CNS, 22.1%; with PC-3 prostate, 13%. The growth is -19% (active) in the experiment on SK-MEL-5 melanoma; 14.8% with UACC-62 melanoma; 23.3% in the experiment on LOX IMVI melanoma; 49.8% in the experiment with SK-MEL-28 melanoma; 36.8% in the experiment on EKVX NSCLC; 38.5% in the experiment with SN12C renal. In addition, the growth is 35.4% in the experiment with UO-31 renal; 54.6% in the experiment with TK-10 renal; 42.1% with ACHN renal; 25.3% in the experiment on CAKI-1 renal; 9.99% (active) in the experiment with CCRF-CEM leukemia.

Take `COc1ccc(-n2c(SCc3n[nH]c(=S)o3)nc3ccc(Cl)cc3c2=O)cc1`: the growth with HCT-15 colon is 93.6%; with HT29 colon, 105%; in the experiment on SNB-75 CNS, 95.5%; with SNB-19 CNS, 92.9%; with U251 CNS it was 104%; in the experiment on PC-3 prostate, 101%. The growth in the experiment on SK-MEL-5 melanoma was 93.5%; in the experiment with UACC-62 melanoma it was 92%; with LOX IMVI melanoma it was 101%; in the experiment with SK-MEL-28 melanoma, 95.1%; in the experiment with EKVX NSCLC it was 98.7%; with SN12C renal, 92%. The growth in the experiment on UO-31 renal is 93.7%; in the experiment with TK-10 renal it was 105%; in the experiment on ACHN renal it was 97%; in the experiment with CAKI-1 renal, 85.5%; in the experiment with CCRF-CEM leukemia, 98.7%; in the experiment with MOLT-4 leukemia it was 111%.

Turning to `CCOC(=O)c1c(Nc2ccccc2)nn2c(-c3ccc(OC)cc3)ccnc12`, the growth with HCT-15 colon is 48.6%; in the experiment on HT29 colon, 74.9%; in the experiment on SNB-75 CNS, 82.7%; in the experiment with SNB-19 CNS, 109%; in the experiment on U251 CNS it was 89.2%; in the experiment with PC-3 prostate, 99.2%. Further, the growth with SK-MEL-5 melanoma was 71.3%; in the experiment on UACC-62 melanoma it was 95.1%; with LOX IMVI melanoma it was 80.3%; in the experiment on SK-MEL-28 melanoma it was 89.9%; in the experiment with EKVX NSCLC, 99.6%; with SN12C renal it was 93.5%. In addition, the growth in the experiment with UO-31 renal is 85.7%; with TK-10 renal, 100%; in the experiment with ACHN renal it was 83.8%; with CAKI-1 renal, 78%; in the experiment on CCRF-CEM leukemia, 74.1%.

For `CCOC(=O)c1c(Nc2ccccc2)nn2c(-c3cccs3)ccnc12`, the growth in the experiment with HCT-15 colon was 53.8%; in the experiment on HT29 colon, 80.3%; with SNB-75 CNS, 88.8%; with SNB-19 CNS, 98.2%; in the experiment with U251 CNS, 88.6%; in the experiment with PC-3 prostate it was 81%. The growth in the experiment on SK-MEL-5 melanoma was 70.9%; in the experiment on UACC-62 melanoma it was 84.6%; in the experiment with LOX IMVI melanoma it was 73.7%; with SK-MEL-28 melanoma it was 90.7%; in the experiment on EKVX NSCLC it was 88.8%; with SN12C renal, 91%. Further, the growth with UO-31 renal is 82.6%; in the experiment on TK-10 renal it was 107%; in the experiment with ACHN renal, 88.3%; with CAKI-1 renal, 78.8%; in the experiment with CCRF-CEM leukemia, 58.8%; in the experiment on MOLT-4 leukemia, 74.5%.

The values are drawn from PubChem BioAssay (NCI).
